# Measured values taken from PubChem BioAssay AID588442 (The Scripps Research Institute Molecular Screening Center, 2011).
# Potency and affinity values are given separately. More than one record can exist for a structure, and the calls need not agree. Values without a mark were called inactive.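 How the source made its calls: active means EC50 of 10 µM or lower; inactive means EC50 above 10 µM or not measured.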
# Experiment: optical interference in Abeta FP readout, dose response, artefact control for IDE activator project, biochemical, fluorescence polarization (AID 588442)
# Conditions: FP artifact counterscreen, fluorescein-Abeta, no enzyme activity
smiles,measurement,value
C[n+]1c2cc(N)ccc2cc2ccc(N)cc21,EC50,> 54.7 µM
